Laboratory results as given in PubChem BioAssay.
A number with no mark means an inactive call. For some of these results: Results with a measured potency or affinity are listed apart. Active and inactive are the calls of the source. Unless noted, the rule behind the calls is not given here.

Legend:
[1] = antimalarial activity against Dd2 strain (AID 2302;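 active = growth inhibition above 50% at the single 2 µM test dose, taken to imply half-maximal potency below 2 µM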;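 note: 0% = DMSO untreated growth and 100% = chloroquine plus artemisinin killed control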); details: P. falciparum Dd2 in RBCs, LDH growth readout, 72 h; at 2 µM; hits give high values
[2] = human hepatoma cell viability loss – ATP luminescence, cytotoxicity control for P. falciparum antimalarial project, primary screen (AID 2303;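 active = inhibition above 50%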;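 note: 0% = DMSO wells and 100% = digitonin-killed cells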); details: HepG2 viability, 24-48 h, at 10 µM, hits give high values
[3] = molecular target: L-lactate dehydrogenase (Plasmodium falciparum (isolate CDC / Honduras)) (UniProt Q27743); assay: PfLDH activity inhibition – cell lysate, 3D7 strain, counter-screen for P. falciparum growth inhibition project (AID 2304);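 note: 0% = vehicle and 100% = reference inhibitor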; details: P. falciparum 3D7 crude extract, LDH APAD/NBT absorbance; at 2 µM; hits give high values
L-lactate dehydrogenase (Plasmodium falciparum (isolate CDC / Honduras)), sequence (Q27743 whole entry, looked up): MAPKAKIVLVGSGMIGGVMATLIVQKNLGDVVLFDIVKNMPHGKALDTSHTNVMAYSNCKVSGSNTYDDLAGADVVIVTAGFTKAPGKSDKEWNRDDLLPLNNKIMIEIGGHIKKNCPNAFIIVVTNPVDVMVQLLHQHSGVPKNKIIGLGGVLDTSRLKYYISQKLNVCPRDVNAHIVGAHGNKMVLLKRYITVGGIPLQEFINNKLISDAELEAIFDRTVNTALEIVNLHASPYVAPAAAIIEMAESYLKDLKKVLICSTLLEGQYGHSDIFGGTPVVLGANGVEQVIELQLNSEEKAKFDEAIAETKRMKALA

[4] = inhibition of 3D7 malaria parasite growth – strain 3D7 (AID 2306);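 note: 0% = DMSO wells and 100% = chloroquine plus artemisinin control wells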; details: P. falciparum 3D7 erythrocytic growth, LDH absorbance, 72 h; at 2 µM; hits give high values
[5] = molecular target: Calcium-dependent protein kinase 1 (Plasmodium falciparum (isolate 3D7)) (UniProt P62344); assay: PfCDPK1 kinase inhibitors, biochemical, TCAMS library (AID 1159585; cut-off not given, nearly all actives have IC50 up to about 0.98 µM;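 note: inhibitors leave more ATP so luminescence rises with inhibition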); details: recombinant PfCDPK1, Kinase-Glo ATP depletion luminescence
Calcium-dependent protein kinase 1 (Plasmodium falciparum (isolate 3D7)), sequence (P62344 whole entry, looked up): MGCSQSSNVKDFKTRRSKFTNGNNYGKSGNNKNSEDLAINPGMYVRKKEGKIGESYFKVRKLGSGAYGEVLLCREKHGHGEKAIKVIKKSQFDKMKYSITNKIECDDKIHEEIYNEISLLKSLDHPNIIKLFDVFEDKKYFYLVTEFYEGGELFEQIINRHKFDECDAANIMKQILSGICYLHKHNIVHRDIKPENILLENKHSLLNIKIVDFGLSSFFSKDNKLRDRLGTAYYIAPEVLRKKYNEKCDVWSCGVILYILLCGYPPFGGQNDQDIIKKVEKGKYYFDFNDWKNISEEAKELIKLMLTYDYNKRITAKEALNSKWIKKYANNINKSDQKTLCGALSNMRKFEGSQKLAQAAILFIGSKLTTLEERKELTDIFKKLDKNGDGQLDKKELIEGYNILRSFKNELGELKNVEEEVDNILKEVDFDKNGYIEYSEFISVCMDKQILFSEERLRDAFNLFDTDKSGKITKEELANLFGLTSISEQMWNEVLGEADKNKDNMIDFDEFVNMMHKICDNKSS

[6] = molecular target: Plasmodium falciparum protein kinase 6 (PK6, PF3D7_1337100) (UniProt Q8IDW1); assay: PfPK6 kinase inhibitors, biochemical, TCAMS library (AID 1159586); details: recombinant PfPK6, Kinase-Glo ATP depletion luminescence
Plasmodium falciparum protein kinase 6 (PK6, PF3D7_1337100), sequence (Q8IDW1 1-305): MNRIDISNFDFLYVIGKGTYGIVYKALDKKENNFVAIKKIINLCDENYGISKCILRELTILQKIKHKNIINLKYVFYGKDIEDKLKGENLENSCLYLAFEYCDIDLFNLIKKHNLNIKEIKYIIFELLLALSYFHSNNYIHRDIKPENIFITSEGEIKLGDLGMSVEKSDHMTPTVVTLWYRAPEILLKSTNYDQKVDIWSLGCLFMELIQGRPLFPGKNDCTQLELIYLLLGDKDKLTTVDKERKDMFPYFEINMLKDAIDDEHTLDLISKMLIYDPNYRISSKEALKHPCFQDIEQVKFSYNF

[7] = molecular target: Protein kinase 7 (PK7), Plasmodium falciparum 3D7 (PF3D7_0213400) (UniProt Q7YTF7); assay: inhibition of Plasmodium PK7 catalytic activity – biochemical, TCAMS antimalarial set, Kinase-Glo luminescence (AID 1159587); details: recombinant PfPK7, Kinase-Glo ATP depletion luminescence
Protein kinase 7 (PK7), Plasmodium falciparum 3D7 (PF3D7_0213400), sequence (Q7YTF7 1-343): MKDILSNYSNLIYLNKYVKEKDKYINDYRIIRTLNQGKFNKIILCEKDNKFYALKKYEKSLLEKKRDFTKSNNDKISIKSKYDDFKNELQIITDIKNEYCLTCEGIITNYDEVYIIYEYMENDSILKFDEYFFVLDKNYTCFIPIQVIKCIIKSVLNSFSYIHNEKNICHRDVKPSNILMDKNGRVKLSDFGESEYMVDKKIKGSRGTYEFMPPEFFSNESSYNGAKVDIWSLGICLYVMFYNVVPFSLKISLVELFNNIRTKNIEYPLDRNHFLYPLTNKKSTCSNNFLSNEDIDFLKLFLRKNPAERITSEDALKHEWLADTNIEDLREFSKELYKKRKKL

[8] = molecular target: Calcium-dependent protein kinase 4 (Plasmodium falciparum (isolate 3D7)) (UniProt Q8IBS5); assay: PfCDPK4 kinase inhibitors, biochemical, TCAMS library (AID 1159588; cut-off not given, nearly all actives have IC50 up to about 0.91 µM); details: recombinant PfCDPK4, Kinase-Glo ATP depletion luminescence
Calcium-dependent protein kinase 4 (Plasmodium falciparum (isolate 3D7)), sequence (Q8IBS5 whole entry, looked up): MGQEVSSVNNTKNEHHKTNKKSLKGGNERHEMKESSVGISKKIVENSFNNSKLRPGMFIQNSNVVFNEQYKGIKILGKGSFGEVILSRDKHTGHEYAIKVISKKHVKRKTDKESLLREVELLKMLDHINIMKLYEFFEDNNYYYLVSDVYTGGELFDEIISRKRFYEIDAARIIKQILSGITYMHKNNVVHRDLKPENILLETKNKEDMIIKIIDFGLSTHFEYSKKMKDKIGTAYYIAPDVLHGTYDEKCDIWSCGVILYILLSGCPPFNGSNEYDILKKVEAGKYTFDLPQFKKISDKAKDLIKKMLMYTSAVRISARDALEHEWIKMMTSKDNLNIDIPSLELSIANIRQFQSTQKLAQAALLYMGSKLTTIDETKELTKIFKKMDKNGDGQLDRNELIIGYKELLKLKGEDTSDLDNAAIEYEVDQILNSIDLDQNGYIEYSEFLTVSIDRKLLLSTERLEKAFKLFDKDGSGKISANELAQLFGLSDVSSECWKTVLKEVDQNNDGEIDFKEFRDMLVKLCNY

Compound	growth inhibition [1]	inhibition [2]	inhibition [3] [%]	growth inhibition [4]	outcome [5]	outcome [6]	outcome [7]	outcome [8]
CCc1ccccc1N1CCN(CCCC(=O)c2ccc(NC(=O)c3cc(Cl)cc(Cl)c3)cc2)CC1	46%	16%	1	99% (active)	inactive	inactive	inactive	inactive
CC(C)Nc1nc(NCCc2cnc[nH]2)nc(Nc2ccc(Oc3ccccc3)cc2)n1	9%	-3%	1	95% (active)	inactive	inactive	inactive	inactive
Cc1ccc(-c2noc(COc3ccccc3C(=O)NC3CCCC3)n2)cc1	92% (active)	9%	-4	89% (active)	inactive	inactive	inactive	inactive
CCNC(=O)Nc1ccc(N(C)c2ccnc(NC3CC3)n2)cc1	80% (active)	21%	-5	100% (active)	inactive	inactive	inactive	inactive
CN(C)c1ccc(-c2csc(C(=O)NC3CCCCN(CCC(C)(C)C)C3)c2)cc1 (stereo not drawn)	68% (active)	10%	4	91% (active)	inactive	inactive	inactive	inactive
NCc1cccc(-c2ccccc2CNC2CCN(Cc3ccccc3)CC2)c1	4%	-3%	-2	94% (active)	inactive	inactive	inactive	inactive
c1ccc(-c2nc3ccccc3[nH]2)c(Nc2ccnc3cc(-c4nccs4)ccc23)c1	98% (active)	-4%	3	101% (active)	inactive	inactive	inactive	inactive
COc1ccccc1C1CCN(C2CCC(NC(=O)/C=C/c3ccc4c(c3)OC(F)(F)O4)CC2)CC1 (stereo not drawn)	31%	52% (active)	-2	98% (active)	inactive	inactive	inactive	inactive
Nc1ncnc2nc(-c3ccc(F)cc3)cc(-c3ccc(NC(=O)c4ccccc4)cc3)c12	97% (active)	-6%	0	100% (active)	inactive	inactive	inactive	inactive
CCN(CC)CCN(Cc1ccc(-c2ccc(C(F)(F)F)cc2)cc1)C(=O)c1ccc(-c2ccc(NC(=O)OC)cc2C)cc1	42%	66% (active)	-6	93% (active)	inactive	inactive	inactive	inactive
NC(N)=NC(=O)Nc1cc(Cl)c(F)c(Cl)c1	64% (active)	22%	-4	100% (active)	inactive	inactive	inactive	inactive
Fc1cc(Cl)ccc1Nc1ccnc2cc(I)ccc12	10%	11%	-1	90% (active)	inactive	inactive	inactive	inactive
O=C(N[C@@H](Cc1ccccc1)C(=O)NC1CCCCCC1)c1ccc(O)c(-c2cccc(C(F)(F)F)c2)c1	70% (active)	-10%	-1	98% (active)	inactive	inactive	inactive	inactive
Cc1cc(N2CCN(C)CC2)nc2ccc(NC(=O)c3cccc(N(C)C)c3)cc12	23%	9%	4	85% (active)	inactive	inactive	inactive	inactive
COc1ccc2nccc([C@@H](O)CN3CCC(NCc4cc5sccc5nc4C(F)(F)F)CC3)c2c1	67% (active)	22%	4	89% (active)	inactive	inactive	inactive	inactive
Fc1ccc(-c2nc(NCc3cccc(C(F)(F)F)c3)nn2-c2cccc(C(F)(F)F)c2)cc1C(F)(F)F	58% (active)	2%	-5	90% (active)	inactive	inactive	inactive	inactive
CCN(CC)CCN(Cc1ccc(-c2ccc(C(F)(F)F)cc2)cc1)C(=O)Cn1c(CCc2cc(F)c(F)c(F)c2)nc(=O)c2ccccc21	70% (active)	31%	-4	101% (active)	inactive	inactive	inactive	inactive
COc1ccc2nccc([C@@H](O)CN3CCC(NC(=O)c4cc5ccccc5[nH]4)CC3)c2c1	55% (active)	19%	-3	96% (active)	inactive	inactive	inactive	inactive
Cc1ccc(Nc2nc(-c3ccccn3)cs2)nc1	97% (active)	60% (active)	-8	94% (active)	inactive	inactive	inactive	inactive
O=C1c2ccccc2C(=O)N1c1ccc(S(=O)(=O)N2CCOCC2)cc1	-1%	-1%	3	94% (active)	inactive	inactive	inactive	inactive
N=C(N)c1ccc(C(=O)Nc2cccc(C(=N)N)c2)cc1	82% (active)	13%	-2	88% (active)	inactive	inactive	inactive	inactive

Compound	growth inhibition [1]	inhibition [2]	inhibition [3] [%]	growth inhibition [4]	outcome [5]	outcome [6]	outcome [7]	outcome [8]
CC(=O)Nc1ccc2[nH]cc(C3CCN(CC4CCN(C(=O)/C=C/c5ccc(Cl)c(Cl)c5)CC4)CC3)c2n1	99% (active)	21%	-2	100% (active)	inactive	inactive	inactive	inactive
Cc1cc(Nc2cccc(C(F)(F)F)c2)nc(Nc2cccc(C(F)(F)F)c2)n1	73% (active)	-1%	-3	100% (active)	inactive	inactive	inactive	inactive
O=C(Nc1ccc(Cl)cc1C(=O)Nc1ccncc1)c1ccc(Cl)cc1Cl	75% (active)	8%	-5	99% (active)	inactive	inactive	inactive	inactive
COc1cc(NCCCNC(=O)c2ccc(Cl)c(Cl)c2)nc2ccccc12	101% (active)	48%	5	99% (active)	inactive	inactive	inactive	inactive
CON(C)C(=O)[C@@H](CCCCNC(=O)OCc1ccccc1)NC(=O)OC(C)(C)C	-1%	5%	-4	98% (active)	inactive	inactive	inactive	inactive
Cn1nc(C(F)(F)F)cc1-c1ccc(C(=O)Nc2ccc3c(c2)CNCC3(C)C)s1	36%	10%	-1	88% (active)	inactive	inactive	inactive	inactive
CCCN(CCC)C(=O)c1cc(C(=O)N[C@@H](Cc2ccccc2)[C@H](O)CNCc2cccc(C(F)(F)F)c2)cc(N2CCCCS2(=O)=O)c1	74% (active)	-5%	3	99% (active)	inactive	inactive	inactive	inactive
COc1ccc2ncc(F)c(CCN3C[C@H](CNCc4ccccc4)[C@H](O)C3)c2n1	22%	19%	8	89% (active)	inactive	inactive	inactive	inactive
Cc1ccc(OCCCCON2C(N)=NC(N)=NC2(C)C)cc1C	97% (active)	61% (active)	-3	94% (active)	inactive	inactive	inactive	inactive
COc1cc(Cc2cnc(N)nc2N)ccc1OCc1ccc(-c2csnn2)cc1	-2%	33%	-4	97% (active)	inactive	inactive	inactive	inactive
N#Cc1ccc2c(c1)CCN(CCC1CCC(Nc3ncnc4ccccc34)CC1)C2 (stereo not drawn)	96% (active)	65% (active)	-4	101% (active)	inactive	inactive	inactive	inactive
OC(CNc1ccnc(Nc2ccccc2)n1)c1ccc(C(F)(F)F)cc1 (stereo not drawn)	39%	3%	-2	101% (active)	inactive	inactive	inactive	inactive
Cc1cc(Nc2ccc3c(c2)CCC3)n2ncnc2n1	48%	4%	-2	86% (active)	inactive	inactive	inactive	inactive
CCn1c(-c2nonc2N)nc2cnc(Oc3cccc(NC(=O)c4ccc(OCCN5CCCCC5)cc4)c3)cc21	7%	16%	-1	98% (active)	inactive	inactive	inactive	inactive
O=[N+]([O-])c1cnc(Nc2ccccc2O)nc1Nc1ccccc1O	80% (active)	24%	-3	98% (active)	inactive	inactive	inactive	inactive
CCCC(=O)Nc1ccc(OCCN(Cc2ccccc2OC(F)(F)F)c2ccc(C(F)(F)F)c(C#N)c2)cc1	97% (active)	-11%	-1	85% (active)	inactive	inactive	inactive	inactive
Cc1cc(Nc2ccc(Cl)cc2)n2nc(C(F)(F)F)nc2n1	95% (active)	5%	-1	97% (active)	inactive	inactive	inactive	inactive
CCCc1cc(N2CCC(N3CCCC3)CC2)nc(Nc2ccc(Cl)cc2)n1	9%	29%	-2	96% (active)	inactive	inactive	inactive	inactive
CN(C)CCNc1cc(-c2ccc3ccccc3c2)nc2ccccc12	58% (active)	24%	-5	102% (active)	inactive	inactive	inactive	inactive
c1cc(CN2CCCCC2)cc(-c2cccc(-c3nc4ccccc4[nH]3)c2)c1	37%	39%	0	100% (active)	inactive	inactive	inactive	inactive
